Test results from PubChem BioAssay (NCI).
Compounds without any hit were thinned out: in the full panel of roughly 83,000, 20% have a hit.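 Negative percent growth values reflect cell death: -40 means 40% of the cells present at the start died, and -100 means all died.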 Values without a mark were called inactive. Active and inactive are the calls of the source.

The compounds below were run on HCC-2998 colon (assay: NCI-60 one-dose screen, 48 h (100 = growth as untreated, 0 = no growth, -100 = all killed)). Details: 10 µM unless noted.
Protocol: Growth inhibition of the HCC-2998 human tumor cell line is measured as a screen for anti-cancer activity. Cells are grown in 96 well plates and exposed to the test compound for 48 hours. Compounds are tested at a single concentration, which is 10^-5 M for most compounds. The reported endpoint is percent growth (GI% or GIPRCNT), where numbers from 0 - 100% represent growth inhibition, and numbers from -100% - 0 represent cell death. For example, a value of 40 represents 60% growth inhibition. A value of 0 means no net growth occurred over the course of the experiment. A value of -40 indicates 40% of cells at the beginning of the experiment died by the end of the experiment. A value of -100 means all cells are dead at the end of the experiment.
NCI-60 Human Tumor Cell Lines Screen was performed using the standard one-dose NCI protocol, which is described in more detail at https://dtp.cancer.gov/discovery_development/nci-60/default.htm.
Compounds with GIPRCNT values below 10 were considered active. Activity score was based on GIPRCNT using the following formula: […]
Score is 0 for GIPRCNT values of 100 or above, 50 for GIPRCNT values of 0, and 100 for GIPRCNT values of -100.
`O=C(Cc1ccc(/C=C/C(=O)c2ncc[nH]2)cc1)Nc1ccccc1` was tested, and the growth was 90.4%. For `CCCN1CCN(c2ccc3nc(-c4ccc5nc(-c6ccc(OCC)cc6)[nH]c5c4)[nH]c3c2)CC1`, the growth was -96.9% (active). `C=C(C)[C@@H]1CC[C@]2(C(=O)OC)CC[C@]3(C)[C@H](CC[C@@H]4[C@@]5(C)C/C(=C/c6cccc(I)c6)C(=O)C(C)(C)[C@@H]5CC[C@]43C)[C@@H]12` showed a growth of 99.7%. For `COc1cccc(-c2nc3sccn3c2-c2ccnc(NCCNS(=O)(=O)c3ccccc3)c2)c1`, the growth was 53.2%. With `Fc1ccc(CNc2cccc3[nH]c(C(F)(F)F)nc23)cc1` the growth was 119%. Work on `O=C(COc1cccc(/C=C2\COc3ccc(Cl)cc3C2=O)c1)c1ccc(Cl)cc1` yielded a growth of 129%. Work on `O=C(O)c1ccc(NC(=O)c2ccc(-c3cccc([N+](=O)[O-])c3)o2)cc1` yielded a growth of 99.3%. `C=CC(=O)Nc1cccc(-c2nc(SC)nc(NCCc3ccc(OC)c(OC)c3)c2C#N)c1` showed a growth of 87.1%. For `Cc1c(/C=C/[N+](=O)[O-])ccc2c1[nH]c1ccccc12`, the growth was -30.7% (active). `O=C(N/N=C/c1ccccc1O)c1ccccc1Nc1ccnc(C(F)(F)F)c1` gave a growth of 46%. `C=CC(=O)Nc1cccc(-c2nc(SC)nc(NCCN3CCOCC3)c2C#N)c1` was tested, and the growth was 115%. `CCN(CC)CCCCNc1c2ccc(Cl)cc2nc2ccc(OC)cc12` was tested, and the growth was -78.6% (active). Work on `Oc1cccc2ccc(N/N=C/c3cc(CN4CCOCC4)c(O)c4ncccc34)nc12` yielded a growth of 26.6%. `N#CCCN=Nc1c(O)[nH]c2ccc([N+](=O)[O-])cc12` showed a growth of 111%. In the case of `COc1cccc(NC(=O)c2sc3nc(C)c(C(C)=O)cc3c2N)c1`, the growth is reported as 54.5%. `CCn1c(O)c(/C=N/NC(=O)C(C)c2ccc(CC(C)C)cc2)sc1=S` (stereo not given) gave a growth of 29.5%. Work on `O=C1c2ccccc2OC=C(c2ccccc2)N1CCCCNc1ccc(S(=O)(=O)Nc2ncccn2)cc1` yielded a growth of 111%. `COc1cc(/C=C/c2cc(O)c3cc(C(C)=O)c(=O)oc3c2)cc2c1O[C@]1(C)CC[C@@H](O)C(C)(C)[C@H]1C2` showed a growth of 67%. Compound `O=C(/C=C/c1ccccc1)c1ccc(O)c(CN2CCN(c3cc4c(cc3F)c(=O)c(C(=O)O)cn4C3CC3)CC2)c1` has a growth of 41.2%. Compound `COc1ccc(-c2nc3ccc(-c4nc5ccc(N6CCN(C)CC6)cc5[nH]4)cc3[nH]2)cc1OC` has a growth of 77.7%. Work on `OCC(O)c1nc2ccc3[nH]ncc3c2c2c1CCCC2` (stereo not given) yielded a growth of 29.5%. `COc1nc2c(c(=O)n1C)CN(Cc1ccccc1)C=N2` gave a growth of 113%. `O=C(COc1cccc(/C=C2\COc3ccccc3C2=O)c1)Nc1nccs1` was tested, and the growth was -85.6% (active). With `Cc1ccc(NS(=O)(=O)c2ccc(-c3cnc(C4CC4)o3)cc2)cc1C` the growth was 45%. For `CC(C)(C)c1cc(C(C)(C)C)cc(S(=O)(=O)Nc2cc3ccccc3cc2C(=O)NCCN)c1`, the growth was -38.6% (active). `NC(N)=N/N=C(/c1ccccc1)c1ccc(F)cc1` was tested, and the growth was -43.7% (active). `COc1cc(/C=C/C(=O)c2cccnc2Nc2ccc(F)cc2)cc(OC)c1OC` gave a growth of 21.7%. For `N#C/C(=C\c1ccc(-c2ccc(Cl)c(Cl)c2)o1)c1nc(-c2ccco2)cs1`, the growth was 0.932% (active). In the case of `O=C1c2cc3c(cc2-c2c1c1ccc(F)cc1c(=O)n2C[C@H](O)[C@H](O)[C@H](O)CO)OCO3`, the growth is reported as -50.2% (active). `CN1CCN(c2nc(NCCCNc3ccnc4cc(Cl)ccc34)c3ccccc3n2)CC1` showed a growth of 37.2%. `CS(=O)(=O)c1ccc(-n2nc(-c3ccc(Br)cc3)c3ccccc3c2=O)cc1` gave a growth of 98%. For `O=C1c2cc3c(cc2-c2c1c1cc(F)c(F)cc1c(=O)n2CCCn1ccnc1)OCO3`, the growth was 13.5%. In the case of `COc1cc(-c2nc3cc(Cl)c(Cl)cc3[nH]2)ccc1OCC(=O)N=Nc1c(O)[nH]c2ccccc12`, the growth is reported as -91.1% (active). `COc1ccc2cc(-c3nn(-c4ccc(C(=O)O)cc4)cc3CO)ccc2c1` gave a growth of 100%. In the case of `CNC(=O)c1cc(Oc2ccc(NC(=O)Nc3ccc(Cl)c(OC(F)(F)F)c3)c(F)c2)ccn1`, the growth is reported as 39%. With `COc1cccc(C2=NN3C(C2)c2cc(Br)cc(OC)c2OC32CCN(Cc3ccccc3)CC2)c1` (stereo not given) the growth was 99.2%. In the case of `O=C1/C(=C/c2cn(-c3ccccc3)nc2-c2ccccc2)SC(=S)N1CCc1ccccc1`, the growth is reported as 107%. Compound `C#CCOc1ccc2ncnc(NCc3cccc(NC(=O)CCl)c3)c2c1` has a growth of 99.7% [8.25 µM]. Compound `C#Cc1cccc(NC(=O)c2ccccc2NC(=O)C=C)c1` has a growth of 104% [8.25 µM]. In the case of `C#CC(F)(F)[C@]1(O)CC[C@H]2[C@@H]3CCC4=CC(=O)CCC4=C3[C@@H](c3ccc(C(C)=O)cc3)C[C@@]21C`, the growth is reported as 108%.
